Source: the supplement of paper PMC13380429
Where a name gives a salt, the structure may show the parent alone.

Test system: Vero E6 infected with SARS-CoV-2
Experiment: inhibition of SARS-CoV-2 cytopathic effect; higher = more antiviral protection, active = above 15
Details: 48 h

Measured: inhibition of SARS-CoV-2 cytopathic effect

C[C@H](Cc1cc2c(c(C(N)=O)c1)N(CCCO)CC2)NCCOc1ccccc1OCC(F)(F)F [silodosin]
inactive: 1 nM 3.7% | 8.33 nM -1.05% | 100 nM 2.16% | 833.33 nM 2.24% | 10000 nM 3.11%

CCCC(C(=O)OCCN(CC)CC)(c1ccccc1)c1ccccc1 [proadifen]
inactive: 1 nM -8.13% | 8.33 nM -2.48% | 100 nM -0.9% | 833.33 nM -3.07% | 10000 nM -9.2%

Cc1ccc(S(N)(=O)=O)cc1 [para-toluenesulfonamide]
inactive: 1 nM 3.73% | 8.33 nM 1.88% | 100 nM 1.14% | 833.33 nM 0.12% | 10000 nM -5.38%

COc1ccc2nc3cc(Cl)ccc3c(Nc3cc(CN4CCCC4)c(O)c(CN4CCCC4)c3)c2n1 [pyronaridine]
inactive: 1 nM 3.08% | 8.33 nM 4.56% | 100 nM 8.6% | 833.33 nM 3.79% | 10000 nM -18.6%

CC(=O)O[C@H]1C[C@H](O[C@H]2[C@@H](O)C[C@H](O[C@H]3[C@@H](O)C[C@H](O[C@H]4CC[C@@]5(C)[C@H](CC[C@@H]6[C@@H]5C[C@@H](O)[C@]5(C)[C@@H](C7=CC(=O)OC7)CC[C@]65O)C4)O[C@@H]3C)O[C@@H]2C)O[C@H](C)[C@H]1O[C@@H]1O[C@H](CO)[C@@H](O)[C@H](O)[C@H]1O [lanatoside-C]
inactive: 1 nM 0.4% | 8.33 nM -0.46% | 100 nM -8.78% | 833.33 nM -9.54% | 10000 nM -11.4%

O=C(NCc1ccc(OC(F)(F)F)cc1)C1c2ccccc2C(=O)N1C1CCOCC1 (stereo not given)
inactive: 1 nM -3.69% | 8.33 nM -4.75% | 100 nM -1.62% | 833.33 nM -1.7% | 10000 nM 2.59%

CC(C)(C)c1ccc(S(=O)(=O)NCc2ccc(C(=O)Nc3cccnc3)cc2)cc1
inactive: 1 nM 1.28% | 8.33 nM 0.01% | 100 nM -0.96% | 833.33 nM -2.95% | 10000 nM -10.9%

C[C@H]1N=C(N(C)C)N=C(N)N1 [imeglimin]
inactive: 1 nM 1.51% | 8.33 nM 1.14% | 100 nM 0.07% | 833.33 nM 0.43% | 10000 nM -0.77%

N=c1ccn2c(n1)O[C@H]1[C@H](O)[C@@H](CO)O[C@H]12 [Cyclocytidine HCl]
inactive: 1 nM 1.24% | 8.33 nM 1% | 100 nM 0% | 833.33 nM -0.83% | 10000 nM -4.27%

CCOC(=O)c1ccc(N(C)c2csc(-c3ccccc3)n2)cc1 [neuropathiazol]
inactive: 1 nM -0.18% | 8.33 nM 1.78% | 100 nM 0.85% | 833.33 nM 2.12% | 10000 nM 2.67%

CN1CCc2c(c3ccccc3n2Cc2ccc(C(=O)NO)cc2)C1 [tubastatin-A]
inactive: 1 nM -0.32% | 8.33 nM 0.16% | 100 nM 1.09% | 833.33 nM -1.27% | 10000 nM -6.46%

COC(=O)C1=C(C)NC(C)=C(C(=O)OCCCN2CCC(c3ccccc3)(c3ccccc3)CC2)[C@@H]1c1cccc([N+](=O)[O-])c1 [dexniguldipine]
inactive: 1 nM 1.4% | 8.33 nM 0.16% | 100 nM 2.09% | 833.33 nM -3.36% | 10000 nM -4.64%

Cc1ccc(S(=O)(=O)N2CCC[C@H]2c2ccc(F)cc2)cc1
inactive: 1 nM 0.31% | 8.33 nM -0.49% | 100 nM 0.49% | 833.33 nM 1.4% | 10000 nM 0.86%

Oc1cc(Cl)ccc1Oc1ccc(Cl)cc1Cl [triclosan]
inactive: 1 nM -1.92% | 8.33 nM -0.14% | 100 nM 1.39% | 833.33 nM -0.77% | 10000 nM 7.81%

O[C@H]1CC[C@H](Nc2ncc3nc(Nc4c(F)cc(F)cc4F)n([C@H]4CCOC4)c3n2)CC1
inactive: 1 nM 1.66% | 8.33 nM 2.79% | 100 nM 0.98% | 833.33 nM -0.04% | 10000 nM -3.68%

COc1cn(-c2ccc(-n3cccn3)cc2F)nc(-c2ccnn2-c2ccccc2)c1=O
inactive: 1 nM 1.53% | 8.33 nM 3.16% | 100 nM 0.79% | 833.33 nM 2.26% | 10000 nM 0.75%

CCn1cc(C(=O)O)c(=O)c2cc3c(cc21)OCO3 [oxolinic-acid]
inactive: 1 nM -1.5% | 8.33 nM 0.26% | 100 nM -1.8% | 833.33 nM -0.9% | 10000 nM -3.06%
